Sampled rows, rich in hits. Any-hit rate of the full collection: about 5%.
AI-2 QS mod: Vibrio harveyi AI-2 quorum sensing modulators, primary screen, JMH597 strain, luminescence/OD600 ratio | Vibrio harveyi JMH597 AI-2 luminescence/OD600 ratio, 9 h; hits give low values; strain lacks LuxN and CqsS sensors; 0 = neutral-control median | activity change, % at 7.5 µM | hit rate 0.4% among 300,000; in the data active = activity change below about -75%, passing the limit was not always enough;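 note: luminescence divided by OD600 gain over 9 h not by final OD600 alone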
CHT block: inhibitors of human choline transporter CHT; High affinity choline transporter 1 (Homo sapiens), Q9GZV3; CHT-expressing cells, membrane potential dye, choline response; hits give low values; B-score at 10 µM; hit rate 0.86% among 310,000;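 active = B-score over 3 SD under the library average, and starting fluorescence ratio not unusually high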;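 note: choline stimulus applied at its EC90 after an EC20 pre-addition; B-score computed on integrated fluorescence ratio after choline addition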
PREPL inhibitor: PREPL enzyme inhibitors, primary screen, biochemical, fluorescence polarization. Prolyl endopeptidase-like (Homo sapiens), Q4J6C6. recombinant PREPL, fluorescence polarization activity-based probe. inhibition, % at 5.96 µM. hit rate 0.68% among 320,000. AID 2751, 2010; in the data active = inhibition above about 43%
Target sequence (Q4J6C6 whole entry, looked up): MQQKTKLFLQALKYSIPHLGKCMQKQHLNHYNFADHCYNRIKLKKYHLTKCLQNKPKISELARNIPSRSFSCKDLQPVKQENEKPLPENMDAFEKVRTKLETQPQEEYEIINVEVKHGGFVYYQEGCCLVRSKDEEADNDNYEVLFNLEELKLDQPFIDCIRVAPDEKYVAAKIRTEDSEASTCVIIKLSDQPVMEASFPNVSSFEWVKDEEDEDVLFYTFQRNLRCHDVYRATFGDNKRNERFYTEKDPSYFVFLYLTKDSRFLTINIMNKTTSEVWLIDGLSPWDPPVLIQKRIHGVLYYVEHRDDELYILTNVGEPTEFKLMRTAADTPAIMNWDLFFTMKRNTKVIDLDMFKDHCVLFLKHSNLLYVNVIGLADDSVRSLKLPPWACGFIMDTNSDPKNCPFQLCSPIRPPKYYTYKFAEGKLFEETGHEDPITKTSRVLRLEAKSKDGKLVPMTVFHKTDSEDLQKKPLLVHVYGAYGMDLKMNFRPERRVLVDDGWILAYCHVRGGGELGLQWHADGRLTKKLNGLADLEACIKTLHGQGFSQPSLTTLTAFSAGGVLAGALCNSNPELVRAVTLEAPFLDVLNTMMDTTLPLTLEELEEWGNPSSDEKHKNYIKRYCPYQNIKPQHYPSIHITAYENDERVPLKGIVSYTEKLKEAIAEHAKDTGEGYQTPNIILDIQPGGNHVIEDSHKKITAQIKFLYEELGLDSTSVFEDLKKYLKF
ALR H2O2 inh: inhibitors of human ALR sulfhydryl oxidase, primary screen, biochemical, H2O2 detection, HRP-luminol luminescence, single point. purified ALR, DTT oxidation. inhibition, % (no concentration beside the values). FAD-linked sulfhydryl oxidase ALR (Homo sapiens), P55789. hit rate 3.8% among 290,000. AID 485317, 2010;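 active = mean replicate inhibition above about 79%, with every replicate also reaching it, limit read from the data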
CHT PAM: CHT positive allosteric modulators, primary screen, cell-based, membrane potential dye, choline EC20; High affinity choline transporter 1 (Homo sapiens), Q9GZV3; CHT-expressing cells; hits give high values; LV-AA mutant CHT in HEK293 cells; B-score at 10 µM; hit rate 0.49% among 310,000; AID 488977, 2010;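 active = initial fluorescence not abnormally high and integrated response B-score, plate-corrected, over 3 SD above library mean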
Large screens that a line does not name were inactive.

O=C1C=C(c2cccc(CO)c2)C[C@@H](c2ccc3c(c2)OCO3)C1	none (no result: AI-2 QS mod, CHT block, CHT PAM)
CCc1cc(=O)[nH]c(SCc2ccc(C)cc2)n1	none
COc1cc(CNc2ncc(-c3ccc(Br)cc3)n2C)cc(OC)c1OC	ALR H2O2 inh 91
COCCn1cnnc1SCC(=O)Nc1ccc(N2CCCCC2)cc1	ALR H2O2 inh 95 (no result: AI-2 QS mod, CHT block, CHT PAM)
COc1ccc(N2CCN(C(CNC(=O)C(=O)NCCCO)c3ccco3)CC2)cc1 (centres undefined)	ALR H2O2 inh 86
N#Cc1ccccc1Sc1ccccc1C(=O)NCC(c1ccco1)N1CCCCC1 (centres undefined)	none (no result: AI-2 QS mod, CHT block, CHT PAM)
Cc1ccc(/S(C)=N/S(=O)(=O)c2ccc(C)cc2)cc1 (centres undefined)	none
CC(=O)C1=C(c2ccccc2)N(C(C)=O)n2c(C)nnc2S1	ALR H2O2 inh 98.7
CCN(CC)c1ccc(NC(=O)c2ccc(Br)o2)c(C)c1	ALR H2O2 inh 99
CCOc1ccc(-c2cc3nc(C4CCN(C(=O)OC(C)(C)C)CC4)c(C(=O)O)cn3n2)cc1	ALR H2O2 inh 98
Cc1ccc(C(=O)c2coc3ccc(O)c(Cl)c23)cc1	ALR H2O2 inh 98
CC1=[N+](C)c2ccc3ccccc3c2C1(C)C	none
O=C(CSc1nc2ccccc2n1S(=O)(=O)c1ccccc1)N1CCCC1	none
COc1ccccc1C(=O)Oc1ccccc1C(=O)Nc1ccccc1	none
CC(=O)Nc1ccc(S(=O)(=O)NCCN2CCNC2=O)cc1Cl	none
O=C(CN1CCN(C/C=C/c2ccccc2)CC1)Nc1cc([N+](=O)[O-])ccc1Cl	PREPL inhibitor 49
O=S(=O)(Nc1ncccn1)c1ccc(NC(=S)Nc2ccccc2)cc1	none
O=C(c1cccc(S(=O)(=O)N2CCc3ccccc3C2)c1)N1CCN(c2ccc(O)cc2)CC1	ALR H2O2 inh 95
COc1ccccc1N1CCN(C(c2cccs2)C(C)NC(=O)C(=O)N2CCOCC2)CC1 (centres undefined)	ALR H2O2 inh 88.7
Cc1cccc(COCC(CC(C)C)N2CCN(C(=O)c3ccc(C(F)(F)F)cc3)CCC2=O)c1 (centres undefined)	none
CC1CN(C(=O)c2cccn(Cc3c(Cl)cccc3Cl)c2=O)CC(C)O1 (centres undefined)	none
C/C(CC(=O)NC12CC3CC(CC(C3)C1)C2)=N\NC(=O)c1ccc(F)cc1	none
COc1ccc(N=C2C(=O)Nc3ccccc32)cc1	ALR H2O2 inh 86
O=C(Cc1nn[nH]n1)c1ccccc1O	none
CC1CCCN(CCOc2cccc(Oc3ccccc3)c2)C1 (centres undefined)	none
COc1ccccc1-c1cc(C(=O)N/N=C/C=C/c2ccccc2[N+](=O)[O-])c2ccccc2n1	none
Cc1c(C(c2cccc([N+](=O)[O-])c2O)c2c(C)n(C)n(-c3ccccc3)c2=O)c(=O)n(-c2ccccc2)n1C	none
O=S(=O)(c1ccc(F)cc1)N1CCN=C1SCc1cccnc1	ALR H2O2 inh 98
CC12CN3CC(C)(CN(C1)C3c1ccc(Br)cc1O)C2 (centres undefined)	ALR H2O2 inh 99
CN(CCC#N)C(=O)COC(=O)c1ccc2[nH]c3c(c2c1)CCCC3	none
COc1ccc(/C=N/NC(=O)c2cccnc2)cc1O	ALR H2O2 inh 87.6
CN(C(=O)c1ccc(-c2nn(C)c(=O)c3ccccc23)cc1)C1CCCCC1	none
O=C(/C=C/c1ncc(C(F)(F)F)cc1Cl)OCc1ccccc1	none
Cc1c(-c2cc(C(=O)O)on2)cnn1C	none
CC(=O)Nc1ccc(N2C(=O)CSC2c2ccc(F)cc2)cc1 (centres undefined)	ALR H2O2 inh 99
S=c1[nH]nc(-c2ccccc2)n1/N=C/C=C/c1ccco1	ALR H2O2 inh 96.8
COC(=O)Oc1ccc(/C=N/NC(=O)CSCc2ccccc2Br)cc1OC	ALR H2O2 inh 99
Cc1ccc(-c2nc3c(c(=O)[nH]c(=O)n3CC(C)C)n2CC(C)C)cc1[N+](=O)[O-]	none (no result: ALR H2O2 inh)
C/C=C/c1ccc(OCC(O)CN(C)Cc2ccc(SC)cc2)c(OC)c1 (centres undefined)	none (no result: ALR H2O2 inh)
CNC(=S)NCCc1c[nH]c2ccc(OC)cc12	ALR H2O2 inh 98.8
Cc1cccc(-n2c(C)c(-c3ccccc3)[nH]c2=S)c1	ALR H2O2 inh 82.0
O=c1cc(-c2ccccc2)cc(-c2ccccc2)n1O	AI-2 QS mod -82, ALR H2O2 inh 98
CN(CC(=O)Nc1cccc2ccccc12)C(=O)c1ccc(NC(=O)CC#N)cc1	ALR H2O2 inh 94 (no result: AI-2 QS mod, CHT block, CHT PAM)
COC(=O)c1ccccc1OCC(=O)N1CCN(c2ccc(OC)cc2)CC1	ALR H2O2 inh 88
Cc1ccc(NC2CCCN(C(=O)CN3C(=O)CSC3=O)C2)cc1C (centres undefined)	ALR H2O2 inh 99
S=c1[nH]nc(-c2ccc(Cl)cc2)n1/N=C/C=C/c1ccco1	ALR H2O2 inh 98.7 (no result: AI-2 QS mod)
S=c1[nH]nc(-c2ccc(Cl)cc2)n1/N=C/c1ccco1	none
Cc1cccc(-c2cnn(-c3cccc([N+](=O)[O-])c3)c2N)c1	ALR H2O2 inh 92
Cc1ccc(NC(=O)C(c2ccccc2)N2CCN(CC(=O)NC3CC3)CC2)cc1Cl (centres undefined)	none (no result: AI-2 QS mod, CHT block, ALR H2O2 inh, CHT PAM)
CC1(C)CC2CC(C)(CN2C(=O)COC(=O)c2ccc(NC(=O)CC#N)cc2)C1 (centres undefined)	ALR H2O2 inh 98 (no result: AI-2 QS mod, CHT block, CHT PAM)
COCCn1c(SCC(=O)Nc2cccc(NC(C)=O)c2)nc2c([nH]c3ccccc32)c1=O	ALR H2O2 inh 98
OC1(Cc2cc(-c3ccccc3)no2)CCN(CCCc2ccccc2)CC1	none
Cc1ccc(S(=O)(=O)N2CCCN(C)c3nc4ccccc4nc32)cc1	none (no result: AI-2 QS mod, CHT block, ALR H2O2 inh, CHT PAM)
Cc1nnc2sc(SCc3cccc(Cl)c3)nn2c1=O	ALR H2O2 inh 100.1
O=C(Cc1ccccc1)Nc1cccc(N2C(=O)C=CC2=O)c1	AI-2 QS mod -87.6
CCOC(=O)C1=C(CS(=O)(=O)c2ccc(C)cc2)NC(=O)NC1c1cc(OC)c(O)c(OC)c1 (centres undefined)	none
CCOC(=O)N1CCC(NC(=O)c2ccc3c(c2)N(Cc2ccc(C)cc2)CCS3)CC1	none
O=C(N/N=C/c1ccccc1)NC1CCCCC1	none
COc1cc(/C=C/CN2CCN(CCC(C)C)C(CCO)C2)ccc1O (centres undefined)	ALR H2O2 inh 94

Screens (PubChem)
